# According to the supplement of paper PMC10849652:
# The full data set covers some 7,900 targets. This sample favours those with a hit. About 0.6% of all pairs of compound and target were hits. Unmarked numbers belong to inactive results.
# Columns and labels:
# Assay in all cases: log2 fold change, soluble protein after heating vs DMSO (PISA); higher = thermal stabilisation; K562 cells, 10 uM, 30 min; active = over 0.2 and 3.5 SD of the protein, either way, in both replicates (recomputed)
# [1] = compound: CS(=O)(=O)c1ccc(-c2cnc(N)c(C(=O)Nc3ccccc3)n2)cc1
# Outline: (§1)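 K562 cells at 2×10^6 cells/mL were given 10 μM compound for 30 min. Aliquots then went through 3 min of heating across 48°C-58°C, were pooled, and were extracted in PBS with 0.5% NP-40 at 4°C, and the supernatant after 21,000xg for 90 min was quantified by TMTpro 16plex LC-MS/MS with channel sums equalised. Thermal stability relative to control samples, from duplicates, is given as log2 fold change.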
# [2] = compound: C[C@@H](Oc1cc(-c2cnn(C3CCNCC3)c2)cnc1N)c1c(Cl)ccc(F)c1Cl [crizotinib]
# Outline: as §1
# [3] = compound: C[C@@H]1COCCN1C2=NC(=NC(=C2)C3(CC3)S(=O)(=O)C)C4=C5C=CNC5=CC=C4
# Outline: as §1
# [4] = compound: C[C@H](C1=CC=C(C=C1)C(=O)NC2=C3C=CNC3=NC=C2)N
# Outline: as §1
# [5] = compound: C[C@H](Nc1ncnc2nc[nH]c12)c1cc2cccc(Cl)c2c(=O)n1-c1ccccc1 [duvelisib]
# Outline: as §1
# [6] = compound: Cc1cc(Nc2cc(CN3CCOCC3)c3nc(C)c(Cc4ccc(Cl)cc4F)n3n2)n[nH]1 [gandotinib]
# Outline: as §1
# [7] = compound: Cc1cc(Nc2cc(N3CCN(C)CC3)nc(Sc3ccc(NC(=O)C4CC4)cc3)n2)n[nH]1 [tozasertib]
# Outline: as §1
# [8] = compound: Cc1cc(SCc2sc(-c3ccc(C(F)(F)F)cc3)nc2C)ccc1OCC(=O)O
# Outline: as §1
# [9] = compound: Cc1ccc(-n2nc(C(C)(C)C)cc2NC(=O)Nc2ccc(OCCN3CCOCC3)c3ccccc23)cc1 [doramapimod]
# Outline: as §1
# [10] = compound: Cc1ccc(C(=O)N(CCCN)[C@@H](c2nc3cc(Cl)ccc3c(=O)n2Cc2ccccc2)C(C)C)cc1 [ispinesib]
# Outline: as §1
# Sequence of UniProt P09874 (P09874 whole entry, looked up): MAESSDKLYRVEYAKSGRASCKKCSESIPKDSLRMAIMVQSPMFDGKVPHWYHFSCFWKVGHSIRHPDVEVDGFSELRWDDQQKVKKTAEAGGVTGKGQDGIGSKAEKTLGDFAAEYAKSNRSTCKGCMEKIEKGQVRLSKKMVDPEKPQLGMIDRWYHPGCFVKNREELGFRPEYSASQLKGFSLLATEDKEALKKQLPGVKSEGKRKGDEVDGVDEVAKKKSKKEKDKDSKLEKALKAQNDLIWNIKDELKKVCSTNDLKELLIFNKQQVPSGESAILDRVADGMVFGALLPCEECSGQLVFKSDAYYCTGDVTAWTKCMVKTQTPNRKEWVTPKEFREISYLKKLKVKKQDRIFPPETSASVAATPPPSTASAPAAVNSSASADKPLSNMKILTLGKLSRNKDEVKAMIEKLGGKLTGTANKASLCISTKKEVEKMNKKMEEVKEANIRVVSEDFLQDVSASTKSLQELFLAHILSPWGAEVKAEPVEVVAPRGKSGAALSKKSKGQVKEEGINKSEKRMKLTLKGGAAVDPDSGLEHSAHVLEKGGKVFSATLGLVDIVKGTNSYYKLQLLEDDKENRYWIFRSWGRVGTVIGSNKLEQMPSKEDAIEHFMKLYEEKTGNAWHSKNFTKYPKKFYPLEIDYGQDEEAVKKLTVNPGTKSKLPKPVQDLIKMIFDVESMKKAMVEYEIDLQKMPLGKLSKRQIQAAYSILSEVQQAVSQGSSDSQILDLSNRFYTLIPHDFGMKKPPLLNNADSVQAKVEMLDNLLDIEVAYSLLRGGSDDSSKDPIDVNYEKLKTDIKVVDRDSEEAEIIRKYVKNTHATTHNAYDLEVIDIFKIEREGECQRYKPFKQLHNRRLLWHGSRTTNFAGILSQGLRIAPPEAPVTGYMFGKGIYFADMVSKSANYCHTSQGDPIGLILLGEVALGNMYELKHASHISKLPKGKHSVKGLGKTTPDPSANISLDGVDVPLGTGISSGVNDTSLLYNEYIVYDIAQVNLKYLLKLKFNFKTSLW
# Sequence of UniProt Q05655 (Q05655 whole entry, looked up): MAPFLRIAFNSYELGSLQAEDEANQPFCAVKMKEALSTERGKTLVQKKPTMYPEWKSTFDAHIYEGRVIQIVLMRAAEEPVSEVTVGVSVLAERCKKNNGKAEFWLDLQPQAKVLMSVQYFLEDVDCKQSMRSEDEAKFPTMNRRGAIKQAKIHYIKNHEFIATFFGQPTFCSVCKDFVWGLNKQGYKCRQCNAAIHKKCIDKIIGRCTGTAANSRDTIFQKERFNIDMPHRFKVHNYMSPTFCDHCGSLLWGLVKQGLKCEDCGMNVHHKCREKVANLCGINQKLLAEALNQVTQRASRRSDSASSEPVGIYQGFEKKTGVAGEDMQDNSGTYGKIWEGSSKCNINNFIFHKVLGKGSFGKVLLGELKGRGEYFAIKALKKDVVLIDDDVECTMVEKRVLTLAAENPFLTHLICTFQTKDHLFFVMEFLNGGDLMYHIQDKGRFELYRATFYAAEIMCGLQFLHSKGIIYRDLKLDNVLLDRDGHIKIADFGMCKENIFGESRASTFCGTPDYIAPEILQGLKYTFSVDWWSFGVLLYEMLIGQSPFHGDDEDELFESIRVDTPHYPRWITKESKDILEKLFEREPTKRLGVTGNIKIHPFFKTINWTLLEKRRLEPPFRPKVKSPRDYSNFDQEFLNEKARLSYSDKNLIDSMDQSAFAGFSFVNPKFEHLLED
# Sequence of UniProt Q86TB9 (Q86TB9 whole entry, looked up): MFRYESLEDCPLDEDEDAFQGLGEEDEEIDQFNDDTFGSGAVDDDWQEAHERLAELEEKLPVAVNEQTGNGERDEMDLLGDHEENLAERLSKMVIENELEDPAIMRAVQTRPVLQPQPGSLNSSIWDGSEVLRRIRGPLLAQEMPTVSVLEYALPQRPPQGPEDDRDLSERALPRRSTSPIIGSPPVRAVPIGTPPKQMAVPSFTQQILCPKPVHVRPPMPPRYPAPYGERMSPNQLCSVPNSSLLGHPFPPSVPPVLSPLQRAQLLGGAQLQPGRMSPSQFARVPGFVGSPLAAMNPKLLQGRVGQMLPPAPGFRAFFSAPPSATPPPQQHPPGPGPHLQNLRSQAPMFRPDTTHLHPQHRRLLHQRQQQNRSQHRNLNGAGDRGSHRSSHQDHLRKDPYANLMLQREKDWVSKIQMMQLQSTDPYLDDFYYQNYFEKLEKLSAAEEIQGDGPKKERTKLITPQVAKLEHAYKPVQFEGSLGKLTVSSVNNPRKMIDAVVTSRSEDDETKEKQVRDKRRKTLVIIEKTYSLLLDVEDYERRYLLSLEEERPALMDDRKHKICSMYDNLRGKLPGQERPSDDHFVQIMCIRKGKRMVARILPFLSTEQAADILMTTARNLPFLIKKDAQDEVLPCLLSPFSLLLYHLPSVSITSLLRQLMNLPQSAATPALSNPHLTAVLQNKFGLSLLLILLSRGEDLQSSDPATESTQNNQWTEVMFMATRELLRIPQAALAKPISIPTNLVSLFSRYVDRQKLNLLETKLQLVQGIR
# Sequence of UniProt Q9H5K3 (Q9H5K3 whole entry, looked up): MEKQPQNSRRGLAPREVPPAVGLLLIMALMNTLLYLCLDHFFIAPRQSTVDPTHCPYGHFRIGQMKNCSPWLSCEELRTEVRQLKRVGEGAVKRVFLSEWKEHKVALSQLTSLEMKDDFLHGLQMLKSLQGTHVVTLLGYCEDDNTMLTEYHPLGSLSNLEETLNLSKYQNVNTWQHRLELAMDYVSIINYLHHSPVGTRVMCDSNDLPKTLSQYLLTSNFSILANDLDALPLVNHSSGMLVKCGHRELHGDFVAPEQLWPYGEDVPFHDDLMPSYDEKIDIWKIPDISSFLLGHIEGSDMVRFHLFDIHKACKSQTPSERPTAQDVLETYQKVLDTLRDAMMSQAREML
# Sequence of UniProt Q8NEB9 (Q8NEB9 whole entry, looked up): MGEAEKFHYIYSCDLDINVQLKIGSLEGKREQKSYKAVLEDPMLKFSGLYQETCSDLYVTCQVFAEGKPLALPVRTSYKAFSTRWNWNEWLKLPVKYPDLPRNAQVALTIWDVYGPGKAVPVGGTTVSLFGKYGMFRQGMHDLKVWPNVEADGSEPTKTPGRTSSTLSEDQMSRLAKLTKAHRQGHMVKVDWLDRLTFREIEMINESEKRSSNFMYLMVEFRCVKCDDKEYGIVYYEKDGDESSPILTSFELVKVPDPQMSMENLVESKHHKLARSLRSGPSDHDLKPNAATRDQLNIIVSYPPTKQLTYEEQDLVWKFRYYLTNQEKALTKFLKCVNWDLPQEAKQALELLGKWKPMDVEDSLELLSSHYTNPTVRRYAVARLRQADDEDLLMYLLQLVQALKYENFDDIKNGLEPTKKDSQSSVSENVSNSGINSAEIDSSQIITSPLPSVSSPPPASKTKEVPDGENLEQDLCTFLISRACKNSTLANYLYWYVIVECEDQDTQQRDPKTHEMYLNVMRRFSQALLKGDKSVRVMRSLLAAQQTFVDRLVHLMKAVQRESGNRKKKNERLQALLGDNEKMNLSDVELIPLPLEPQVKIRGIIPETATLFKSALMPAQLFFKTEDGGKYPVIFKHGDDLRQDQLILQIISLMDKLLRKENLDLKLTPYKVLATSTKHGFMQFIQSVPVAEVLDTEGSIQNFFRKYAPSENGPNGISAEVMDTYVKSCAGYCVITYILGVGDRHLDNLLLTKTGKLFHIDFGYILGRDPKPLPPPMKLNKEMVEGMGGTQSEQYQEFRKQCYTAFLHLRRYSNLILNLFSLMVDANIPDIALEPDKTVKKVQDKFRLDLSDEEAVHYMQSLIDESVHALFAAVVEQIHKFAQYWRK
# Sequence of UniProt Q5VTL8 (Q5VTL8 whole entry, looked up): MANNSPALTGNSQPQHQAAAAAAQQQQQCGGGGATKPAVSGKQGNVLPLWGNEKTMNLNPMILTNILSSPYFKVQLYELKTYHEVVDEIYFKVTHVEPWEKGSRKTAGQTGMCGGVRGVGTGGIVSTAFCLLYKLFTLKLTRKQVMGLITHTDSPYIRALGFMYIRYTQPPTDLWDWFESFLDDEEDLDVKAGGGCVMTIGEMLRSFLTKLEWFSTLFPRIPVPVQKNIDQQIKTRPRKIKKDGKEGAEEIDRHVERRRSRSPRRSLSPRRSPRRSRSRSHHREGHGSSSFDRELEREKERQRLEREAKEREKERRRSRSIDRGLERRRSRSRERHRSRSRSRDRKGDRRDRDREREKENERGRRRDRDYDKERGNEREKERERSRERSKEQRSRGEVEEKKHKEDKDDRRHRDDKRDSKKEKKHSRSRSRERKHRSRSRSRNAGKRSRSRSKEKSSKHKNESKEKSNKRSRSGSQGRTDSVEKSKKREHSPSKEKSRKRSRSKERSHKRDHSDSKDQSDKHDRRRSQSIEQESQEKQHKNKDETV
# Sequence of UniProt Q8WXF1 (Q8WXF1 whole entry, looked up): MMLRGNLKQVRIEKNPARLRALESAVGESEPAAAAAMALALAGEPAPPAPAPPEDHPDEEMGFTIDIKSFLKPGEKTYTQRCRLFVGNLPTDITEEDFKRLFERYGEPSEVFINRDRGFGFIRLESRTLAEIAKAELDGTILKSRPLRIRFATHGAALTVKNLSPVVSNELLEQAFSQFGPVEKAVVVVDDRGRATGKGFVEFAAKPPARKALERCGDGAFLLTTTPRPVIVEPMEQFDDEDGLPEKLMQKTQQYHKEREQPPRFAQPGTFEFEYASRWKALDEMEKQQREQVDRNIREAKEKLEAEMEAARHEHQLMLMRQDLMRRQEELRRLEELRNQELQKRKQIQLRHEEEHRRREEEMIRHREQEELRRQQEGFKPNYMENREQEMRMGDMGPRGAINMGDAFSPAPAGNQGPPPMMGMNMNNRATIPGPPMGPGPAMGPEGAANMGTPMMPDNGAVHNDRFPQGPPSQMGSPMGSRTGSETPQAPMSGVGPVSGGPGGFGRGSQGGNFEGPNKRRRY
# Sequence of UniProt Q6GMV3 (Q6GMV3 whole entry, looked up): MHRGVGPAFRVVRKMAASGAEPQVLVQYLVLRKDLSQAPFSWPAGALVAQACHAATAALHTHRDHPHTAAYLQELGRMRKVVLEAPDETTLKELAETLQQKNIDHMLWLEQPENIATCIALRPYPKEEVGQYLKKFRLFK
# Sequence of UniProt Q9Y2Y1 (Q9Y2Y1 whole entry, looked up): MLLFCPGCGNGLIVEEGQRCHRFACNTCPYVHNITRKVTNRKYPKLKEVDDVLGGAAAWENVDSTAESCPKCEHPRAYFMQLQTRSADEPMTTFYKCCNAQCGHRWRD
Target,log2 fold change [1],log2 fold change [2],log2 fold change [3],log2 fold change [4],log2 fold change [5],log2 fold change [6],log2 fold change [7],log2 fold change [8],log2 fold change [9],log2 fold change [10]
PDCD4 (UniProt Q53EL6),0.096,0.09,0.303,0.007,0.133,-0.141,0.126,0.066,-0.047,0.039
POLA1 (UniProt P09884),0.01,-0.041,0.065,-0.048,0.046,-0.069,0.083,0.09,-0.029,-0.036
POLR3K (UniProt Q9Y2Y1),-0.026,0.015,0.035,-0.027,0.067,0.066,-0.011,-0.059,0.038,-0.075
PRKAR1B (UniProt P31321),0.137,0.132,0.071,0.123,0.199,0.095,0.136,-0.011,-0.03,-0.072
PCYT1A (UniProt P49585),-0.031,-0.032,0.092,-0.097,0.081,-0.148,0.072,0.094,-0.008,0.003
PIK3C3 (UniProt Q8NEB9),0.147,-0.037,-0.125,0.06,0.258 (active),0.164,0.012,-0.008,0.127,-0.101
PTPN23 (UniProt Q9H3S7),0.014,0.057,0.018,0.027,0.116,-0.072,0.148,0.13,-0.002,0.018
PRKCD (UniProt Q05655),0.05,-0.008,0.053,-0.215,0.009,-0.056,-0.006,0.007,0.005,-0.007
PSMC5 (UniProt P62195),0.025,0.001,-0.07,0.057,-0.028,0.017,0.04,0.036,0.028,-0.007
PKM (UniProt P14618),0.003,0.021,0.013,-0.044,0.007,-0.013,-0.026,-0.029,-0.019,0.02
PTRHD1 (UniProt Q6GMV3),0.003,0.006,0.184,-0.097,0.18,0.08,0.037,0.022,-0.036,0.225
PRPF38B (UniProt Q5VTL8),-0.051,-0.026,0.058,-0.269 (active),0.023,0.001,-0.022,-0.002,0.005,0.193
PNPLA8 (UniProt Q9NP80),-0.009,-0.12,0.002,-0.034,-0.003,0.031,-0.011,-0.002,0.023,-0.051
PSPC1 (UniProt Q8WXF1),-0.068,0.076,-0.044,0.088,-0.03,-0.09,0.01,0.04,-0.028,-0.217
PLBD1 (UniProt Q6P4A8),-0.01,-0.082,0.009,-0.032,0.01,0.011,-0.005,-0.032,-0.007,0.016
PEX7 (UniProt O00628),-0.011,-0.037,0.121,0.024,0.04,-0.005,-0.042,0.145,0.002,-0.078
PC (UniProt P11498),0.033,0.103,0.199,0.167,0.01,-0.143,-0.048,0.024,0.008,0.186
PDPK1 (UniProt O15530),-0.066,-0.282 (active),0.081,0.013,-0.206,-0.173,-0.085,0.015,0.003,-0.143
PSME4 (UniProt Q14997),0.036,-0.161,0.013,0.052,0.02,-0.082,-0.078,0.093,0.045,-0.09
PIGG (UniProt Q5H8A4),0.062,-0.053,0.01,-0.041,0.046,-0.035,-0.013,0.011,0.098,-0.02
PRKCQ (UniProt Q04759),0.021,-0.238,0.037,-0.374 (active),0.022,-0.165,-0.033,0.023,0.038,-0.106
PRPF31 (UniProt Q8WWY3),0.041,0.013,0.181,0.137,0.133,-0.044,0.08,0.159,0.069,-0.029
PDE2A (UniProt O00408),-0.064,0.004,0.223,-0.108,0.034,0.117,-0.105,0.045,-0.026,-0.067
PAK4 (UniProt O96013),-0.028,-0.033,0.058,-0.017,0.037,-0.028,-0.013,0.021,-0.042,-0.111
POMK (UniProt Q9H5K3),-0.013,-0.044,-0.034,0.086,0.062,0.027,0.024,0.092,0.108,-0.203
PARP1 (UniProt P09874),0.088,0.037,0.007,0.012,0.102,-0.029,0.08,0.165,-0.065,-0.126
PPP1R12A (UniProt O14974),-0.054,-0.351,-0.039,-0.885 (active),0.065,0.021,0.011,0.029,-0.054,-0.1
PHF5A (UniProt Q7RTV0),0.013,0.074,-0.061,-0.072,0,-0.009,0.043,-0.031,-0.093,0.094
PATL1 (UniProt Q86TB9),-0.014,-0.201,-0.037,0.122,-0.002,-0.139,-0.014,0.039,0.12,-0.339 (active)
PTRH2 (UniProt Q9Y3E5),0.02,0.081,0.061,-0.098,0.051,-0.02,0.001,-0.001,-0.074,0.181
